Laboratory results taken from article PMC4336329 (PLoS ONE, 2015).
Among all 310,000 compounds or so, about 2,200 (0.71%) showed an effect of 50% or more. Effects have a minus sign here. This excerpt belongs to a sample that is enriched for strong results.

target: human ether-à-go-go-related gene (hERG) potassium channel (human, UniProt Q12809); test: primary screen, population patch clamp on CHO cells stably expressing hERG; higher = less effect of the substance
Sequence (Q12809 whole entry, looked up): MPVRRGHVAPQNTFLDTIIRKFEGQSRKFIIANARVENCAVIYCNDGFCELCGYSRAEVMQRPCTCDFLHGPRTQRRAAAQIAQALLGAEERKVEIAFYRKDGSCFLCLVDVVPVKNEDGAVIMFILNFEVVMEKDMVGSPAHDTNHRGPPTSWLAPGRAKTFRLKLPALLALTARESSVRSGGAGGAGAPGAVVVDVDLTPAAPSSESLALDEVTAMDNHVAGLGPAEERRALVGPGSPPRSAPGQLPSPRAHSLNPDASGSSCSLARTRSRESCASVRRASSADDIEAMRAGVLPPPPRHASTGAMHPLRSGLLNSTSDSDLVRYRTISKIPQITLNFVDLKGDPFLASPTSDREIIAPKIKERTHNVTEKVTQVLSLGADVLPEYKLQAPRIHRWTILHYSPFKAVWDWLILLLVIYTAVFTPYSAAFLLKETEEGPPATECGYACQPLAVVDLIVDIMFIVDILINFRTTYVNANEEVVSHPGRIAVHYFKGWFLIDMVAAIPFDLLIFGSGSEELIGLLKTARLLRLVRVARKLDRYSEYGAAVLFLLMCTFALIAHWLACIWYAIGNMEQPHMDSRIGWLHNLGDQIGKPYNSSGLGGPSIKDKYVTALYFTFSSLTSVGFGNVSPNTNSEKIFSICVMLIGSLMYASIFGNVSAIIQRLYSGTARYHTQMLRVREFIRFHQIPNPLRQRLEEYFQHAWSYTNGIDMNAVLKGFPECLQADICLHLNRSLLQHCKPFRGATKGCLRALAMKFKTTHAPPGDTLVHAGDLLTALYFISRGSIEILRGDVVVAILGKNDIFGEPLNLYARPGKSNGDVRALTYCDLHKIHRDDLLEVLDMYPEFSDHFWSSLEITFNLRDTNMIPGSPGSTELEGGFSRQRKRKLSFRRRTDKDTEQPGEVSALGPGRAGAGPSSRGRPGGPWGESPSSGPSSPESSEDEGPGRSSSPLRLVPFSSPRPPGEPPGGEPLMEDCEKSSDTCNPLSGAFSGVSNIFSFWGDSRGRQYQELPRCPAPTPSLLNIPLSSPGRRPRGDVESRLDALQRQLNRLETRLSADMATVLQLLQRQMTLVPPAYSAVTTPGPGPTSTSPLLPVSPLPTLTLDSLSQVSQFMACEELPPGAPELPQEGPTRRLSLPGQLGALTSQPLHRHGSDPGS

First: O=C(CCCN1C(=O)/C(=C/c2ccccc2Cl)SC1=S)Nc1ccccn1
Second: O=C(COc1ccc(Cl)cc1)Nc1ccc(Cl)cn1
The “hERG current change (%, negative = inhibition) at 1uM” value of the first is higher: 4.44% for the first, -2% for the second.

First: COc1cc(NC(=O)CSc2nccc(C)n2)c(C(=O)O)cc1OC
Second: COc1ccc(OC)c(NC(=O)CSc2nnc(CNC(=O)COc3ccc(Cl)cc3)o2)c1
The “hERG current change (%, negative = inhibition) at 1uM” value of the first is lower: -7.07% for the first, 2.4% for the second.

First: COc1cc2c(cc1OC)C(COc1ccccc1OC)N(C(=O)C(C)(C)C)CC2 (centres unmarked)
Second: COc1ccc(NC(=O)N2CCN(c3ccc([N+](=O)[O-])cc3)CC2)cc1OC
The “hERG current change (%, negative = inhibition) at 1uM” value of the first is higher: 5.43% for the first, -63.2% for the second.

Going from `COCc1[nH]nc2c1C(c1ccc(OC)c(OC)c1)C(C#N)=C(N)O2` (centres unmarked) to `COc1ccc(NC(=S)N2CCN(c3ccc([N+](=O)[O-])cc3)CC2)cc1OC`, the “hERG current change (%, negative = inhibition) at 1uM” value falls from 10.6% to -82.2%.

First: CCOc1ccc(N2CC(C(=O)Nc3ccccc3N3CCOCC3)CC2=O)cc1 (centres unmarked)
Second: Cc1ccc(N2CC(C(=O)N3CCN(C(=O)c4ccco4)CC3)CC2=O)cc1 (centres unmarked)
The “hERG current change (%, negative = inhibition) at 1uM” value of the first is higher: 4.41% for the first, -45.8% for the second.

First: COC(=O)C1=C(O)C(C(=O)OC)C(c2ccc(C)cc2)C(C#N)(C#N)C1c1ccc(C)cc1 (centres unmarked)
Second: COc1ccccc1C(=O)NNC(=O)c1ccccc1
The “hERG current change (%, negative = inhibition) at 1uM” value of the first is lower: 6.75% for the first, 9.59% for the second.

Compared with `O=C(c1cc2c(ccc3ccccc32)o1)N1CCCCC1`, `O=C(c1ccco1)N1CCN(C(=O)C2CC(c3ccccc3F)=NO2)CC1` (centres unmarked) is lower in “hERG current change (%, negative = inhibition) at 1uM” value: 14.4% for the first, 3.75% for the second.

Compared with `CCOC(=O)N1CCN(C(=O)COC(=O)c2ccc(O)cc2O)CC1`, `CCOC(=O)N1CCN(C(=O)c2sc3nc(-c4ccc(F)cc4)cn3c2C)CC1` is lower in “hERG current change (%, negative = inhibition) at 1uM” value: 16.8% for the first, -22.3% for the second.

Compared with `CC(=O)c1ccc(-n2c(-c3cc(-c4ccsc4)n[nH]3)n[nH]c2=S)cc1`, `COc1ccc(-n2c(-c3cccc(C)c3[N+](=O)[O-])n[nH]c2=S)cc1` is lower in “hERG current change (%, negative = inhibition) at 1uM” value: 7.9% for the first, 7.34% for the second.

Compared with `CCCCCn1c(=O)[nH]c2cc(C(=O)NCCN3CCOCC3)ccc2c1=O`, `Cc1c(C(=O)NCCCN2CCOCC2)sc2nc(-c3ccc(F)cc3)cn12` is lower in “hERG current change (%, negative = inhibition) at 1uM” value: 6.68% for the first, -16.8% for the second.

First: O=C1NC(Cc2ccccc2)c2nc3ccc(Cl)cc3c(=O)n2-c2ccc(Cl)cc21 (centres unmarked)
Second: O=C(N/C(=C/c1cn(-c2ccccc2)nc1-c1ccccc1)C(=O)N1CCOCC1)c1ccc(Cl)cc1Cl
The “hERG current change (%, negative = inhibition) at 1uM” value of the first is lower: 10.4% for the first, 24.2% for the second.

First: COc1ccc(S(=O)(=O)N2CCOCC2)cc1NC(=O)c1cccc(Cl)c1
Second: COc1ccc(N2CCN(C(=O)c3cccc(Br)c3)CC2)c([N+](=O)[O-])c1
The “hERG current change (%, negative = inhibition) at 1uM” value of the first is higher: 6.86% for the first, -85.9% for the second.

First: N#Cc1c(N)n(CCOC(=O)c2cccc([N+](=O)[O-])c2)c2nc3ccccc3nc12
Second: COc1ccc(C(=O)Nc2nc3ccccc3[nH]2)cc1
The “hERG current change (%, negative = inhibition) at 1uM” value of the first is lower: 13.1% for the first, 20.6% for the second.

Compared with `COc1ccc(CCNC(=O)c2ccc3c(c2)OCO3)cc1`, `COc1cccc(-n2c(SCC(=O)NCCc3ccccc3)nnc2-c2ccoc2C)c1` is lower in “hERG current change (%, negative = inhibition) at 1uM” value: 11.4% for the first, -50.4% for the second.

Compared with `COc1cccc(-n2c(SCC(=O)NC(C)(C)C)nnc2-c2ccoc2C)c1`, `COc1cccc(NC(=O)CSc2nnc(-c3ccoc3C)n2-c2ccccc2)c1` is lower in “hERG current change (%, negative = inhibition) at 1uM” value: -3.46% for the first, -17.5% for the second.

First: Cn1c(SCC(=O)NCc2ccco2)nnc1-c1cccs1
Second: O=C(CSc1nnc(-c2cccs2)n1-c1ccccc1)NCc1ccco1
The “hERG current change (%, negative = inhibition) at 1uM” value of the first is higher: 8.99% for the first, -65.9% for the second.

First: COc1ccc(-n2c(SCC(=O)Nc3nccs3)nnc2-c2ccoc2C)cc1
Second: CCOc1ccc(-n2c(SCC(=O)Nc3nccs3)nnc2-c2ccoc2C)cc1
The “hERG current change (%, negative = inhibition) at 1uM” value of the first is lower: -79.4% for the first, -35.1% for the second.

Compared with `CCN(CC)C(=O)CSc1nnc(-c2ccccn2)n1-c1ccc(C)c(C)c1`, `Cc1ccc(-n2c(SCC(N)=O)nnc2-c2ccccn2)cc1C` is higher in “hERG current change (%, negative = inhibition) at 1uM” value: -4.22% for the first, 13% for the second.

Going from `Cc1csc(NC(=O)CSc2nnc(-c3ccccn3)n2-c2ccc(C)c(C)c2)n1` to `COc1ccc(-n2c(SCC(=O)Nc3nccs3)nnc2-c2ccccc2)cc1`, the “hERG current change (%, negative = inhibition) at 1uM” value rises from -57.4% to 13.9%.

First: O=C(CSc1nnc(-c2ccccc2)n1-c1ccccc1)NCc1ccco1
Second: CC(=O)n1nc(-c2ccccc2)nc1NCc1cccs1
The “hERG current change (%, negative = inhibition) at 1uM” value of the first is higher: 7.59% for the first, 7.45% for the second.

Going from `Cc1ccc(OCC(=O)NC2CCS(=O)(=O)C2)cc1` (centres unmarked) to `Cc1ccccc1OCC(=O)Nc1ccccc1C(=O)NC1CC1`, the “hERG current change (%, negative = inhibition) at 1uM” value rises from 4.41% to 8.41%.

Going from `CCCNc1cc(C)oc(=O)c1C(=O)CC` to `CCOC(=O)CNC(=O)CSc1nnnn1-c1ccc(C)c(C)c1`, the “hERG current change (%, negative = inhibition) at 1uM” value falls from 18.4% to 0.993%.

Going from `CC1(C)Cc2c(C#N)c(SCC(=O)c3ccccc3)nc(N3CCOCC3)c2CS1` to `COc1ccc(N2CCN(C(=O)c3ccccc3)CC2)c([N+](=O)[O-])c1`, the “hERG current change (%, negative = inhibition) at 1uM” value falls from 13% to -33.8%.

Going from `COc1ccc(N2CCN(C(=O)c3ccc(Br)cc3)CC2)c([N+](=O)[O-])c1` to `CCC(=O)N1CCN(c2ccc(OC)cc2[N+](=O)[O-])CC1`, the “hERG current change (%, negative = inhibition) at 1uM” value rises from -30.1% to -0.687%.

First: COc1ccc(N2CCN(C(=O)CC34CC5CC(CC(C5)C3)C4)CC2)c([N+](=O)[O-])c1
Second: CCCCC(=O)N1CCN(c2ccc(OC)cc2[N+](=O)[O-])CC1
The “hERG current change (%, negative = inhibition) at 1uM” value of the first is higher: 10.3% for the first, -54.5% for the second.

Going from `CCOc1cc(C2C3=C(CC(C)(C)CC3=O)N(CCCOC)C3=C2C(=O)CC(C)(C)C3)ccc1O` to `CCN(CC)CCCNC(=O)c1sc2nc(-c3ccc(F)cc3)cn2c1C`, the “hERG current change (%, negative = inhibition) at 1uM” value falls from 14% to -55.5%.

Compared with `O=C1CC(NS(=O)(=O)c2cccnc2)CN1c1cccc(F)c1` (centres unmarked), `O=C(c1ccco1)N1CCN(C(=O)C2CC(=O)N(c3ccccc3)C2)CC1` (centres unmarked) is lower in “hERG current change (%, negative = inhibition) at 1uM” value: 10.3% for the first, -1.56% for the second.

Going from `Cc1ccc(C)c(N(C(=O)CNC(=O)c2ccco2)C(C(=O)NC2CCCCC2)c2ccncc2)c1` (centres unmarked) to `O=C(c1ccco1)N1CCN(C(=O)C2CC(c3ccc(F)cc3)=NO2)CC1` (centres unmarked), the “hERG current change (%, negative = inhibition) at 1uM” value falls from 7.2% to -59.7%.

First: COc1cc(OC)c(C2=NOC(C(=O)N3CCN(C(=O)c4ccco4)CC3)C2)cc1Cl (centres unmarked)
Second: COc1ccc(C2=NOC(C(=O)N3CCN(C(=O)c4ccco4)CC3)C2)cc1OC (centres unmarked)
The “hERG current change (%, negative = inhibition) at 1uM” value of the first is lower: -12.8% for the first, 15.8% for the second.

Going from `Cc1c(C(=O)N2CCN(C(=O)c3ccco3)CC2)sc2nc(-c3ccc(F)cc3)cn12` to `Cc1c(C(=O)N2CCN(c3ccc(F)cc3)CC2)sc2nc(-c3ccccc3)cn12`, the “hERG current change (%, negative = inhibition) at 1uM” value rises from -56.7% to -2.42%.

Compared with `CCN(CC)CCNC(=O)c1sc2nc(-c3ccccc3)cn2c1C`, `C[C@H](NC(=O)c1nc[nH]c1C(=O)N[C@@H](CCCCNC(=O)OC(C)(C)C)C(=O)OC(C)(C)C)c1ccccc1` is higher in “hERG current change (%, negative = inhibition) at 1uM” value: -31.8% for the first, 19.1% for the second.

First: COc1cccc(C2=NOC(C(=O)N3CCN(C(=O)c4ccco4)CC3)C2)c1 (centres unmarked)
Second: O=C(c1ccco1)N1CCN(C(=O)C2CC(c3ccc(Cl)cc3)=NO2)CC1 (centres unmarked)
The “hERG current change (%, negative = inhibition) at 1uM” value of the first is higher: -16.3% for the first, -66.5% for the second.

Compared with `O=C(c1cccc(N2C(=O)C3CC=CCC3C2=O)c1)N1CCCc2ccccc21` (centres unmarked), `COc1ccccc1N1CCN(C(=O)Nc2ccc([N+](=O)[O-])cc2)CC1` is higher in “hERG current change (%, negative = inhibition) at 1uM” value: -16.3% for the first, -10.6% for the second.

Going from `Cn1cc(CC(=O)N2CCN(c3ccc(Cl)cc3)CC2)c2ccccc21` to `COc1cccc(NC(=S)N2CCN(c3ccc([N+](=O)[O-])cc3)CC2)c1`, the “hERG current change (%, negative = inhibition) at 1uM” value falls from -0.545% to -9.45%.

Going from `Cc1ccc(C)c(NC(=S)N2CCN(CCO)CC2)c1` to `O=[N+]([O-])c1ccc(N2CCN(C(=S)Nc3ccc(F)cc3)CC2)cc1`, the “hERG current change (%, negative = inhibition) at 1uM” value falls from 5.15% to -23.8%.

Compared with `CC1CCN(C(=O)COC(=O)c2cn(C)c3ccccc23)CC1`, `O=C(c1ccco1)N1CCN(C(=O)C2CC(=O)N(c3ccc(Cl)cc3)C2)CC1` (centres unmarked) is lower in “hERG current change (%, negative = inhibition) at 1uM” value: 7.49% for the first, -80.2% for the second.

Compared with `COc1ccc(Oc2nc(SC)nc3ccccc23)cc1`, `COc1ccc(NC(=O)N2CCN(c3ccc([N+](=O)[O-])cc3)CC2)cc1` is lower in “hERG current change (%, negative = inhibition) at 1uM” value: 2.03% for the first, -14.2% for the second.

Going from `O=C(/C=C/Nc1ccc(F)cc1F)c1cccs1` to `S=c1[nH]nc(-c2ccncc2)n1/N=C/c1cccc(Cl)c1`, the “hERG current change (%, negative = inhibition) at 1uM” value falls from 18.4% to 8.7%.

First: Cc1ccc(S(=O)(=O)N/N=C/c2cc(Br)c(C)o2)cc1
Second: Cc1ccc2nc(-c3ccc4c(c3)OCCO4)cn2c1
The “hERG current change (%, negative = inhibition) at 1uM” value of the first is lower: 8.23% for the first, 15.7% for the second.

Going from `Cl.O=S1(=O)N=C(N(CCO)/N=C/c2ccncc2)c2ccccc21` to `c1cncc(-c2nc(-c3ccc4c(c3)OCCO4)cs2)c1`, the “hERG current change (%, negative = inhibition) at 1uM” value rises from 7.58% to 9.93%.

First: CC1CCCCC12NC(=O)N(CC(=O)Nc1ccc(N3CCOCC3)cc1)C2=O (centres unmarked)
Second: N#CCC(=O)Nc1nc(-c2ccc3c(c2)OCCO3)cs1
The “hERG current change (%, negative = inhibition) at 1uM” value of the first is lower: 4.35% for the first, 8.5% for the second.

First: CNc1c([N+](=O)[O-])cnn1-c1ccccc1Cl
Second: c1ccn2cc(-c3ccc4c(c3)OCCO4)nc2c1
The “hERG current change (%, negative = inhibition) at 1uM” value of the first is lower: -13.4% for the first, 4.22% for the second.

Going from `Cl.Nc1nc(-c2ccc3c(c2)OCCO3)cs1` to `N#Cc1ncc(-c2ccc3c(c2)OCCOCCOCCOCCO3)nc1C#N`, the “hERG current change (%, negative = inhibition) at 1uM” value falls from 14.3% to -63.6%.

First: O=[N+]([O-])c1ccc2c(c1)OCCOCCOCCOCCOCCOCCO2
Second: N#Cc1cncc(-c2ccc3c(c2)OCCOCCOCCOCCOCCO3)n1
The “hERG current change (%, negative = inhibition) at 1uM” value of the first is higher: -32.5% for the first, -95.2% for the second.

For `N#Cc1ncc(-c2ccc3c(c2)OCCOCCOCCOCCOCCO3)nc1C#N`, the “hERG current change (%, negative = inhibition) at 1uM” value was -84.8%.
